Source: PubChem BioAssay (Tox21)
Records with an inconclusive call do not appear. Activity calls are given as the source filed them. Unless noted, calls come from the whole dose curve.

Tests used:
[1] = Nuclear factor erythroid 2-related factor 2/antioxidant responsive element (Nrf2/ARE) small molecule agonists: qHTS cell viability counter screen in human keratinocytes (AID 1919968; active = well fitted curve in the direction sought with a large enough effect in the repeat runs; an effect the other way counts as inactive or inconclusive; note: nearly all actives have a fitted effect of over 55% in size)
Method in brief: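 CellTiter-Fluor fluorescence, read 1 h after reagent, gave viability in the same wells as the ARE-luciferase assay. KeratinoSens cells (1,500/well) had 23 h compound exposure at 37 C/5% CO2 following 5 h plating.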

[2] = Nuclear factor erythroid 2-related factor 2/antioxidant responsive element (Nrf2/ARE) small molecule agonists: luciferase reporter gene qHTS assay in human keratinocytes (AID 1919969); note: nearly all actives have a fitted effect of over 35% in size; note: potency is the fitted concentration of half-maximal effect
[3] = biological target: Gonadotropin-releasing hormone receptor (Homo sapiens) (UniProt P30968); test: Human gonadotropin-releasing hormone receptor (GnRHR) small molecule agonists, calcium flux assay in GnRHR-HEK293 cells (AID 1920063); note: nearly all actives have a fitted effect of over 35% in size
Chain of Gonadotropin-releasing hormone receptor (Homo sapiens) (P30968 whole entry, looked up): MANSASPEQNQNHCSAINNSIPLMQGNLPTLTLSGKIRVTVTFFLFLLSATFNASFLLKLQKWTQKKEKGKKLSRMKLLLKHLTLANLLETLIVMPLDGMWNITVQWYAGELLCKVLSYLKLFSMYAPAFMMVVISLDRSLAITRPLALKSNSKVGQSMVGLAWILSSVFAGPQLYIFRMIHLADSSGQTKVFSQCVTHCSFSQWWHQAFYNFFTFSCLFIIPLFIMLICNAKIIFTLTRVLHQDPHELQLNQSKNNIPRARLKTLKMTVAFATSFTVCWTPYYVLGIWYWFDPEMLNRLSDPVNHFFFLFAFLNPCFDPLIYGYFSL
Method in brief: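 Agonist mode: compounds at 15 concentrations, in triplicate, went onto calcium dye-loaded GnRHR-HEK293 cells. Intracellular calcium was then followed as 480/540 nm fluorescence at 1 s intervals over 3 min.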

[4] = biological target: KiSS-1 receptor (Homo sapiens) (UniProt Q969F8); test: Human kisspeptin (KISS1R) small molecule agonists, calcium flux assay in KISS1R-HEK293 cells (AID 1920064; active = well fitted curve in the direction sought with a large enough effect in the repeat runs; an effect the other way counts as inactive or inconclusive)
Chain of KiSS-1 receptor (Homo sapiens) (Q969F8 whole entry, looked up): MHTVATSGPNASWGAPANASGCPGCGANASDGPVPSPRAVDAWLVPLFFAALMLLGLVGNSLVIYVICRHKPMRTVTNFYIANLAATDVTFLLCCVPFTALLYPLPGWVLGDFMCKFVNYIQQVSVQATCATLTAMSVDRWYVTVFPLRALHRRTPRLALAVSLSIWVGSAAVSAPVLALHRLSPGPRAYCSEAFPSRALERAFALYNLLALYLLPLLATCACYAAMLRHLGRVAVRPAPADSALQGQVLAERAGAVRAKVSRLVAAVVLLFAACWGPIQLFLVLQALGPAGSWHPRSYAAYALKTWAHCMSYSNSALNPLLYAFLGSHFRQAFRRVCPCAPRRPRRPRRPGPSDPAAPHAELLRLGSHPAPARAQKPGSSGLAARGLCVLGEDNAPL
Method in brief: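 Agonist mode: intracellular calcium rise tracked at 1 s intervals over 3 min (480/540 nm) immediately after compound addition to dye-loaded KISS1R-HEK293 stable cells. Each compound tested at 15 concentrations in triplicate.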

[5] = G protein-coupled receptor (GPCR) small molecule agonists, calcium flux assay: HEK293 wild type cell line counter screen (AID 1920065)
Method in brief: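 Calcium flux counter screen: compound added in agonist mode at 15 concentrations in triplicate to dye-loaded parental HEK293 cells. Fluorescence (480/540) read kinetically for 3 min; ATP served as positive control.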

[6] = p53 small molecule agonists, cell-based qHTS assay with human liver microsomes (AID 1963577)
Method in brief: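 Cells carrying a p53-responsive bla reporter were rested 5 h (37 C, 5% CO2) before compound transfer. Human liver microsomes plus NADPH, 0.5 mg/mL final apiece, supplied metabolism during the 16 h 37 C exposure.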

[7] = p53 small molecule agonists, cell-based qHTS assay with rat liver microsomes (AID 1963578)
Method in brief: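 Fluorescence from a beta-lactamase reporter under a p53 response element was measured after cells had been incubated 16 h at 37 C with test compound and rat liver microsomes plus NADPH (0.5 mg/mL final each).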

[8] = p53 small molecule agonists, cell-based qHTS assay with human liver microsomes: qHTS cell viability counter screen (AID 1963579); note: nearly all actives have a fitted effect of over 45% in size
Method in brief: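 Seed p53RE-bla cells at 4,000 per well; incubate 5 h at 37 C; add compound, human liver microsomes and NADPH; incubate 16 h at 37 C; add CellTiter-Glo; after 30 min at room temperature, read luminescence.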

[9] = p53 small molecule agonists, cell-based qHTS assay with rat liver microsomes: qHTS cell viability counter screen (AID 1963580); note: nearly all actives have a fitted effect of over 45% in size
Method in brief: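 Luminescent ATP readout (CellTiter-Glo, 30 min at room temperature) reports viability of p53RE-bla HCT-116 cells after 16 h at 37 C with test compounds under metabolic activation by rat liver microsomes and NADPH at 0.5 mg/mL final each.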

[10] = p53 small molecule agonists, cell-based qHTS assay: qHTS cell viability counter screen (AID 1963581); note: nearly all actives have a fitted effect of over 45% in size
Method in brief: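 Counter screen read by CellTiter-Glo luminescence (ATP content, 30 min at room temperature), run in the same wells as the beta-lactamase reporter read. HCT-116 p53RE-bla cells saw compounds for 16 h at 37 C.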

[11] = p53 small molecule agonists, cell-based qHTS assay (AID 1963582; active = well fitted activation curve with a large enough effect in the signal ratio in the repeat runs, not every such curve was filed as active; the % refers to the signal ratio)
Method in brief: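 Read-out is beta-lactamase FRET fluorescence after 2 h at room temperature with LiveBLAzer B/G substrate. p53 response element-bla cells were treated 16 h at 37 C with compounds in DMSO, added 5 h after seeding.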

[12] = biological target: 5-hydroxytryptamine receptor 2A (Homo sapiens) (UniProt P28223); test: 5-hydroxytryptamine receptor 2A (HTR2A) small molecule antagonists, cell-based qHTS assay (AID 1963586); note: nearly all actives have a fitted effect of over 45% in size
Chain of 5-hydroxytryptamine receptor 2A (Homo sapiens) (P28223 whole entry, looked up): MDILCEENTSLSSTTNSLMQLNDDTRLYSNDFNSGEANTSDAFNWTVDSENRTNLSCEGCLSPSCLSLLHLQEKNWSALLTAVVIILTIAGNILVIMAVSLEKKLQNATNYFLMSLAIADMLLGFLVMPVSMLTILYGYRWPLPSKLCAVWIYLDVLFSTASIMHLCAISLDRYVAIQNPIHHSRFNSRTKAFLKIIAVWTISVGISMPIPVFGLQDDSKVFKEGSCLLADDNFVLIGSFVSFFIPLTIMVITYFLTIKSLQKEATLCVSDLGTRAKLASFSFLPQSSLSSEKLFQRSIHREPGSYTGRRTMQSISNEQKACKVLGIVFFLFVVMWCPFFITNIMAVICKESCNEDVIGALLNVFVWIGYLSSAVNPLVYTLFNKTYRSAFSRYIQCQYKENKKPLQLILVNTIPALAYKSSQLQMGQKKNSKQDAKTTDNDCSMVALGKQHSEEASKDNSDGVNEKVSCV
Method in brief: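 CHO cells stably expressing human HTR2A were plated for 18 h at 37 C, then loaded with calcium dye for 1 h. Compounds were preincubated 5 min at room temperature before DOI (4 nM solution) was added. Kinetic fluorescence was read for 3 min.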

[13] = biological target: 5-hydroxytryptamine receptor 2A (Homo sapiens) (UniProt P28223); test: 5-hydroxytryptamine receptor 2A (HTR2A) small molecule agonists, cell-based qHTS assay (AID 1963587); note: nearly all actives have a fitted effect of over 30% in size
Method in brief: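 HTR2A-CHO cells, plated 18 h at 37 C/5% CO2, dye-loaded 1 h at 37 C; compounds in DMSO added by pin tool (agonist mode). Intracellular calcium flux read as kinetic fluorescence on FDSS over 2 min at 1 s intervals.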

[14] = biological target: Muscarinic acetylcholine receptor M1 (Homo sapiens) (UniProt P11229); test: Cholinergic receptor muscarinic 1 (CHRM1) small molecule antagonists, cell-based qHTS assay (AID 1963588); note: nearly all actives have a fitted effect of over 40% in size
Chain of Muscarinic acetylcholine receptor M1 (Homo sapiens) (P11229 whole entry, looked up): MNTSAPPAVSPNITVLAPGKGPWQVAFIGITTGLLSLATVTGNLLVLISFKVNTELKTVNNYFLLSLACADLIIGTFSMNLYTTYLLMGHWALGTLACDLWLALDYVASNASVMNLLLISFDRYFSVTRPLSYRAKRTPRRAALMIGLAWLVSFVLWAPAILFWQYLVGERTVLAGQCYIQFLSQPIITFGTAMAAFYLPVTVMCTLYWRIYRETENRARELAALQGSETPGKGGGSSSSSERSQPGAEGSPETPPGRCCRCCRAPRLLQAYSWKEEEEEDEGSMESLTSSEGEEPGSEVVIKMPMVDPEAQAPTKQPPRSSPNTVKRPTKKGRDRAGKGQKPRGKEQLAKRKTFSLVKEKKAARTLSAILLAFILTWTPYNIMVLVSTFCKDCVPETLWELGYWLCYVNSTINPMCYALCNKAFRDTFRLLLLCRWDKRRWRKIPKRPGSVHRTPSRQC
Method in brief: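 Compounds were tested at 15 concentrations in three independent runs. Dye-loaded CHRM1-CHO cells were exposed 5 min at room temperature before stimulation by acetylcholine added at 50nM. Intracellular calcium was read kinetically on FDSS for 3 min.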

[15] = biological target: Muscarinic acetylcholine receptor M1 (Homo sapiens) (UniProt P11229); test: Cholinergic receptor muscarinic 1 (CHRM1) small molecule agonists, cell-based qHTS assay (AID 1963589); note: nearly all actives have a fitted effect of over 35% in size
Method in brief: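 Agonist-mode calcium-flux screen: compounds at 15 concentrations, three independent runs, were pin-transferred onto dye-loaded human CHRM1-CHO cells. Fluorescence was then recorded kinetically every second over minutes.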

[16] = cAMP Responsive Elements (CRE) small molecule agonists, cell-based qHTS assay (AID 1963590)
Method in brief: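 Agonist mode: compound added to CRE-bla HEK 293T cells (2,000/well, 18 h after plating) for 3 h at 37 C/5% CO2. Reporter activity detected via FRET beta-lactamase substrate, 2 h room-temperature loading.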

[17] = cAMP Responsive Elements (CRE) small molecule antagonists, cell-based qHTS assay (AID 1963591; active = well fitted inhibition curve with a large enough effect in the signal ratio in the repeat runs, not every such curve was filed as active; the % refers to the signal ratio)
Method in brief: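 Antagonist mode: compounds are added alongside the adenylyl cyclase activator NKH477 (0.25 uM final) to CRE-bla HEK293T cells for 3 h. LiveBLAzer FRET substrate, 2 h at room temperature, reports bla expression.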

[18] = biological target: Beta-2 adrenergic receptor (Homo sapiens) (UniProt P07550); test: Adrenergic beta2 receptor (ADRB2) small molecule antagonists, cell-based qHTS assay (AID 1963592); note: series mostly up to about 92 µM; nearly all actives have a fitted effect of over 50% in size
Chain of Beta-2 adrenergic receptor (Homo sapiens) (P07550 whole entry, looked up): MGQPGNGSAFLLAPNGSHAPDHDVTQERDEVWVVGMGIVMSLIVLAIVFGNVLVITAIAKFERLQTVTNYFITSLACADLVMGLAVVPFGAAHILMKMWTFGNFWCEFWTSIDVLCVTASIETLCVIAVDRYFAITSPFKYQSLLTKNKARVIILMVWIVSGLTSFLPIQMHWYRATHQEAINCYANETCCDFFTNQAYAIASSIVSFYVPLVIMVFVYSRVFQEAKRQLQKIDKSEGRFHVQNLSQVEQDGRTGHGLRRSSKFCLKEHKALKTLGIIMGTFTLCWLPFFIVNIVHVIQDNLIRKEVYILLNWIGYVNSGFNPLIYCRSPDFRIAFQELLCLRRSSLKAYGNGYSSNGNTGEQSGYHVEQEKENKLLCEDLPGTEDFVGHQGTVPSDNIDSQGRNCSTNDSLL
Method in brief: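 Assay format: CHO-ADRB2 cells, 18-20hr seeding at 37C/5% CO2, then compound plus 1nM isoproterenol agonist mix for 0.5hr RT. Homogeneous time-resolved fluorescence cAMP detection after 1hr, expressed as 665/615 nm ratio.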

[19] = biological target: Beta-2 adrenergic receptor (Homo sapiens) (UniProt P07550); test: Adrenergic beta2 receptor (ADRB2) small molecule agonists, cell-based qHTS assay (AID 1963593);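 note: CHO cells stably overexpressing human ADRB2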
Method in brief: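 CHO cells stably over-expressing ADRB2 were plated overnight at 37C, then dosed with compounds plus a stimulation mix containing 100uM IBMX and 25uM Ro-20-1724 for 0.5hr at room temperature. cAMP was measured by HTRF competition, 1hr.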

[20] = biological target: D(2) dopamine receptor (Homo sapiens) (UniProt P14416); test: Dopamine D2 receptor (DRD2) small molecule agonists, cell-based qHTS assay (AID 1963594); note: nearly all actives have a fitted effect of over 35% in size
Chain of D(2) dopamine receptor (Homo sapiens) (P14416 whole entry, looked up): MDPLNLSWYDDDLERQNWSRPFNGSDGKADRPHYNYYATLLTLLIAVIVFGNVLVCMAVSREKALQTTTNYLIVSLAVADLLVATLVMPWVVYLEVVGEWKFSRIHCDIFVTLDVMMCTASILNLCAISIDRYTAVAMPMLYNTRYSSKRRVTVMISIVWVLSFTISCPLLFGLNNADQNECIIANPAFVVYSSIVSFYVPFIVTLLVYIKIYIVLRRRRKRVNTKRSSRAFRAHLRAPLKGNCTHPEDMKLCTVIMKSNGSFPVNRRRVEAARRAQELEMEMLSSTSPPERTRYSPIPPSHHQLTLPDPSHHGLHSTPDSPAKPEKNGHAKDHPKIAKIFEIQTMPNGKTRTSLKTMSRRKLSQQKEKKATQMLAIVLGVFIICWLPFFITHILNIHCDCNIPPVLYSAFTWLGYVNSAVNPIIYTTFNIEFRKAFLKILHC
Method in brief: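 HEK293 cells stably expressing DRD2 were cultured 24 h at 37 C, then given Ro20-1724 (0.1 mM final) and compounds for 10 min at room temperature. NKH477 (200nM) was then added for 30 min. cAMP was read by HTRF.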

Measured: Potency

Cc1cc(C)cc(O)c1
inactive: all assays above

CCC(C)(C)CC
inactive: all assays above

CCCCC(CC)C(=O)OCCOCCOCCOC(=O)C(CC)CCCC (stereo not given)
active: [2] 68.6 µM
inactive: all other assays above

CC(C)=C1CC[C@@H](C)CC1=O
inactive: all assays above

CCCCCCCCOCCC#N
inactive: all assays above

CC(O)CNCC(C)O (stereo not given)
inactive: all assays above

c1ccc(CCc2ccccc2)cc1
inactive: all assays above

CCO[Si](C)(C)OCC
inactive: all assays above

CCCCCC(CC)OC(=O)CCCOc1ccc(Cl)cc1Cl (stereo not given)
inactive: all assays above

CC1=CC(=O)[C@H]2C[C@@H]1C2(C)C
inactive: all assays above

CCCCCCOC(=O)C(C)CC (stereo not given)
inactive: all assays above

CC(CC=O)CC(C)(C)C (stereo not given)
inactive: all assays above

OC[C@H]1O[C@@H](O[C@H]2[C@H](O)[C@@H](O)[C@H](O)O[C@@H]2CO)[C@H](O)[C@@H](O)[C@H]1O
inactive: all assays above

CC(C)(C)C(=O)C(Oc1ccc(Cl)cc1)n1ccnc1 (stereo not given)
inactive: all assays above
